Measurements: PubChem BioAssay AID1159580 (chemical genetic matrix, 2015)
Hit rate of the full screen: of about 5,500 compounds, about 2,000 (36%) were called active. About 18% were inconclusive and are not listed. Rule as the data show it: active = normalized growth mostly below about 0.91 (no sharp cut-off); inconclusive = no clear call, values can overlap the other calls; inactive = mostly above about 0.92. Some of the results follow.

Assay: chemical genetic growth profiling, strain panel (AID 1159580);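 also: tested at 20 µM; growth read once vehicle control cultures reached saturation at 30 °C; 1 = growth at the plate median or of vehicle wells; lower values mean less growth of the strain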
Settings: growth OD
[1] = S. cerevisiae deletion strains, locus YAL013W, strain DEP1, hits give low values
[2] = S. cerevisiae deletion strains, locus YBR229C, strain ROT2, hits give low values
[3] = S. cerevisiae deletion strains, locus YDL101C, strain DUN1, hits give low values
[4] = S. cerevisiae deletion strains, locus YDR150W, strain NUM1, hits give low values
[5] = S. cerevisiae deletion strains, locus YEL061C, strain CIN8, hits give low values
[6] = S. cerevisiae deletion strains, locus YGR078C, strain PAC10, hits give low values
[7] = S. cerevisiae deletion strains, locus YGR229C, strain SMI1, hits give low values
[8] = S. cerevisiae deletion strains, locus YHR030C, strain SLT2, hits give low values
[9] = S. cerevisiae deletion strains, locus YHR087W, strain rtc3, hits give low values
[10] = S. cerevisiae deletion strains, locus YJR043C, strain POL32, hits give low values
[11] = S. cerevisiae deletion strains, locus YJR075W, strain HOC1, hits give low values
[12] = S. cerevisiae deletion strains, locus YKL190W, strain CNB1, hits give low values
[13] = S. cerevisiae deletion strains, locus YLR039C, strain RIC1, hits give low values
[14] = S. cerevisiae deletion strains, locus YLR058C, strain SHM2 (second series), hits give low values
[15] = S. cerevisiae deletion strains, locus YLR085C, strain ARP6, hits give low values
[16] = S. cerevisiae deletion strains, locus YLR262C, strain YPT6, hits give low values
[17] = S. cerevisiae deletion strains, locus YML094W, strain GIM5, hits give low values
[18] = S. cerevisiae deletion strains, locus YMR219W, strain ESC1, hits give low values
[19] = S. cerevisiae deletion strains, locus YMR263W, strain SAP30, hits give low values
[20] = S. cerevisiae deletion strains, locus YNL128W, strain TEP1, hits give low values
[21] = S. cerevisiae deletion strains, locus YNL153C, strain GIM3, hits give low values
[22] = S. cerevisiae deletion strains, locus YNL298W, strain CLA4 (second series), hits give low values
[23] = S. cerevisiae deletion strains, locus YNL322C, strain KRE1, hits give low values
[24] = S. cerevisiae deletion strains, locus YNR030W, strain Alg12, hits give low values
[25] = S. cerevisiae deletion strains, locus YPL055C, strain LGE1, hits give low values
[26] = S. cerevisiae deletion strains, locus YPL241C, strain CIN2, hits give low values
[27] = S. cerevisiae deletion strains, locus YPR135W, strain CTF4, hits give low values

Measured: normalized growth

NNC(=S)Nc1cc(C(F)(F)F)ccc1Cl
inactive: [4] 0.872 | [7] 0.997 | [9] 0.938 | [11] 0.92 | [14] 0.977 | [18] 0.978 | [19] 0.914 | [23] 0.993
active: [1] 0.926 | [2] 0.87 | S. cerevisiae deletion strains, locus YCL061C, strain MRC1, hits give low values 0.828 | [3] 0.875 | S. cerevisiae deletion strains, locus YDL134C, strain PPH21, hits give low values 0.86 | [5] 0.807 | [6] 0.848 | [8] 0.324 | [10] 0.88 | [12] 0.64 | [13] 0.711 | [15] 0.298 | [16] 0.804 | [17] 0.81 | [20] 0.858 | [21] 0.899 | [22] 0.408 | [24] 0.525 | [25] 0.786 | [26] 0.664 | [27] 0.373

CN(NC(=S)Nc1cc(Cl)ccc1Cl)c1ccc(C(F)(F)F)cc1[N+](=O)[O-]
inactive: S. cerevisiae deletion strains, locus YAR019C, strain CDC15, hits give low values 0.972 | S. cerevisiae deletion strains, locus YBL105C, strain PKC1, hits give low values 0.972 | S. cerevisiae deletion strains, locus YBR135W, strain CKS1, hits give low values 0.982 | S. cerevisiae deletion strains, locus YBR136W, strain MEC1, hits give low values 0.97 | S. cerevisiae deletion strains, locus YBR160W, strain CDC28, hits give low values 0.979 | S. cerevisiae deletion strains, locus YDL017W, strain CDC7, hits give low values 0.972 | S. cerevisiae deletion strains, locus YDL028C, strain MPS1, hits give low values 0.985 | [3] 0.969 | S. cerevisiae deletion strains, locus YDL108W, strain KIN28, hits give low values 0.969 | S. cerevisiae deletion strains, locus YDL132W, strain cdc53, hits give low values 0.97 | S. cerevisiae deletion strains, locus YDL214C, strain PRR2, hits give low values 0.946 | S. cerevisiae deletion strains, locus YDR052C, strain DBF4, hits give low values 0.965 | S. cerevisiae deletion strains, locus YDR054C, strain cdc34, hits give low values 0.97 | S. cerevisiae deletion strains, locus YDR226W, strain ADK1, hits give low values 0.984 | S. cerevisiae deletion strains, locus YDR477W, strain SNF1, hits give low values 0.964 | S. cerevisiae deletion strains, locus YER123W, strain YCK3, hits give low values 0.893 | S. cerevisiae deletion strains, locus YER133W, strain GLC7, hits give low values 0.949 | S. cerevisiae deletion strains, locus YFL009W, strain cdc4, hits give low values 0.977 | S. cerevisiae deletion strains, locus YFL029C, strain CAK1, hits give low values 0.979 | S. cerevisiae deletion strains, locus YFR003C, strain YPI1, hits give low values 0.973 | S. cerevisiae deletion strains, locus YFR019W, strain FAB1, hits give low values 0.977 | S. cerevisiae deletion strains, locus YFR028C, strain CDC14, hits give low values 0.978 | S. cerevisiae deletion strains, locus YGR040W, strain KSS1, hits give low values 0.96 | S. cerevisiae deletion strains, locus YGR052W, strain FMP48, hits give low values 0.96 | S. cerevisiae deletion strains, locus YGR092W, strain DBF2, hits give low values 0.825 | S. cerevisiae deletion strains, locus YHR079C, strain IRE1, hits give low values 0.785 | S. cerevisiae deletion strains, locus YHR082C, strain KSP1, hits give low values 1.03 | S. cerevisiae deletion strains, locus YHR205W, strain SCH9, hits give low values 0.886 | S. cerevisiae deletion strains, locus YIL147C, strain SLN1, hits give low values 0.971 | S. cerevisiae deletion strains, locus YJL095W, strain BCK1, hits give low values 0.885 | S. cerevisiae deletion strains, locus YJL128C, strain PBS2, hits give low values 0.929 | S. cerevisiae deletion strains, locus YJL157C, strain FAR1, hits give low values 0.915 | S. cerevisiae deletion strains, locus YJR016C, strain ILV3, hits give low values 0.971 | S. cerevisiae deletion strains, locus YJR066W, strain TOR1 (second series), hits give low values 0.915 | S. cerevisiae deletion strains, locus YJR066W, strain TOR1, hits give low values 0.973 | S. cerevisiae deletion strains, locus YKL048C, strain ELM1, hits give low values 0.938 | S. cerevisiae deletion strains, locus YKL067W, strain YNK1, hits give low values 0.953 | S. cerevisiae deletion strains, locus YKL101W, strain HSL1, hits give low values 0.964 | S. cerevisiae deletion strains, locus YKL193C, strain SDS22, hits give low values 0.952 | S. cerevisiae deletion strains, locus YKL203C, strain TOR2, hits give low values 0.99 | S. cerevisiae deletion strains, locus YLR133W, strain CKI1, hits give low values 0.929 | S. cerevisiae deletion strains, locus YLR403W, strain SFP1, hits give low values 0.929 | S. cerevisiae deletion strains, locus YML070W, strain DAK1, hits give low values 0.922 | S. cerevisiae deletion strains, locus YMR001C, strain CDC5, hits give low values 0.971 | S. cerevisiae deletion strains, locus YMR205C, strain PFK2 (second series), hits give low values 0.967 | S. cerevisiae deletion strains, locus YMR277W, strain FCP1, hits give low values 0.972 | S. cerevisiae deletion strains, locus YNL006W, strain LST8, hits give low values 0.974 | S. cerevisiae deletion strains, locus YNL020C, strain ARK1, hits give low values 0.897 | S. cerevisiae deletion strains, locus YNL161W, strain CBK1, hits give low values 0.977 | S. cerevisiae deletion strains, locus YNL183C, strain NPR1, hits give low values 0.972 | S. cerevisiae deletion strains, locus YNL207W, strain RIO2, hits give low values 0.976 | S. cerevisiae deletion strains, locus YNL222W, strain SSU72, hits give low values 0.982 | S. cerevisiae deletion strains, locus YNL307C, strain MCK1 (second series), hits give low values 0.932 | S. cerevisiae deletion strains, locus YOL078W, strain AVO1, hits give low values 0.974 | S. cerevisiae deletion strains, locus YOL136C, strain PFK27, hits give low values 0.903 | S. cerevisiae deletion strains, locus YOR061W, strain CKA2, hits give low values 0.907 | S. cerevisiae deletion strains, locus YOR119C, strain RIO1, hits give low values 1.04 | S. cerevisiae deletion strains, locus YOR231W, strain MKK1, hits give low values 0.847 | S. cerevisiae deletion strains, locus YOR329C, strain SCD5, hits give low values 0.97 | S. cerevisiae deletion strains, locus YPL031C, strain PHO85, hits give low values 0.937 | S. cerevisiae deletion strains, locus YPL153C, strain RAD53, hits give low values 0.942 | S. cerevisiae deletion strains, locus YPL204W, strain HRR25, hits give low values 0.911 | S. cerevisiae deletion strains, locus YPL209C, strain IPL1, hits give low values 0.977 | S. cerevisiae deletion strains, locus YPR025C, strain CCL1, hits give low values 0.981 | S. cerevisiae deletion strains, locus YPR106W, strain ISR1, hits give low values 0.981 | S. cerevisiae deletion strains, locus YPR111W, strain DBF20, hits give low values 0.959 | S. cerevisiae deletion strains, strain NNK1, hits give low values 0.951 | S. cerevisiae deletion strains, strain TSCII, hits give low values 0.968
active: [8] 0.711 | S. cerevisiae deletion strains, locus YLR113W, strain HOG1, hits give low values 0.74 | S. cerevisiae deletion strains, locus YPL256C, strain CLN2, hits give low values 0.762

NC(=S)Nc1cc(Cl)ccc1Cl
inactive: [1] 0.99 | [2] 0.976 | [3] 0.975 | [4] 0.906 | [5] 0.961 | [6] 0.975 | [7] 1 | [8] 0.888 | [9] 0.953 | [10] 0.997 | [11] 0.997 | [12] 0.999 | [13] 0.947 | [14] 0.981 | [15] 0.919 | [16] 0.979 | [17] 0.915 | [18] 1 | [19] 0.969 | [20] 0.993 | [21] 1 | [22] 0.944 | [23] 0.987 | [24] 0.988 | [25] 0.835 | [26] 0.988 | [27] 0.84 | S. cerevisiae strains, strain wild type, hits give low values 0.99
